# Screening results as filed in PubChem BioAssay.
# SW480 rerep = induces DNA re-replication in SW480 colon adenocarcinoma cells; SW480 DNA re-replication, Hoechst DNA content imaging, 48 h; 340,000 compounds, 1.8% hits; Potency, µM (top dose mostly 46.1 µM), without a hit: at the highest dose re-replication activation, hits mostly activators; AID 624297; further: % of control where 0% means no effect; nearly all actives have a fitted effect of over 55% in size
#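 Image-based read-out: total Hoechst fluorescence of nuclei (405 nm excitation, 500-530 nm emission), with hits raising the fraction of high-intensity nuclei. SW480 colon cells incubated 48 hr with compounds at 37 C.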
# MCF10A rereplic = inducers of DNA re-replication in MCF 10A breast cells. MCF 10A DNA re-replication, Hoechst nuclear intensity, 48 h. Potency, µM (series often up to 46.1 µM), without a hit: top-dose activity, positive = re-replication, usual class: activators. 350,000 compounds, 2.9% hits. AID 624296; further: % of control where 0% means no effect; nearly all actives have a fitted effect of over 50% in size
# Mito fusion yeast = inhibitors of mitochondrial division or activators of mitochondrial fusion | S. cerevisiae fusion-defective mutant growth rescue, CellTiterGlo 48 h | Potency, µM (doses to about 46.1 µM), without a hit: at the top dose growth rescue (activation), usual class: activators | 320,000 compounds, 0.23% hits | AID 485298; further: % of control where 0% means no effect; nearly all actives have a fitted effect of over 45% in size
#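 Growth-rescue viability read-out: after 48 h at the non-permissive 37C in glycerol/ethanol YPEG, yeast mitochondrial fusion mutants are measured by CellTiterGlo luminescence; compounds (23 nl pinned per well) restoring growth score as division inhibitors or fusion activators.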
# AT treatment = potential ataxia-telangiectasia treatments restoring KAP-1 phosphorylation; F2112 A-T fibroblasts, KAP-1 phosphorylation AlphaLISA; neocarzinostatin DNA damage 30 min before lysis; Potency, µM (titrated, usually from 57.5 µM), without a hit: at the top dose activation, usual class: activators; 320,000 compounds, 0.19% hits; AID 485349; further: % of control where 0% means no effect; nearly all actives have a fitted effect of over 45% in size
#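 ATM-like activity read as KAP-1 phosphorylation via AlphaLISA donor/acceptor antibody pairs after lysis and 6 hr at 25C. Cells were ATM-null patient fibroblasts (F2112, hTERT), dosed 60 min, then exposed to the DSB inducer NCS for 30 min.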
# a7 integrin act = integrin-mediated muscular dystrophy alleviation activation | Potency, µM (doses to about 38.3 µM), for inactives: top-dose activation, most hits filed as activators | 350,000 compounds, 0.064% hits | alpha7betagal myoblasts, beta-gal FDG fluorescence, 48 h | AID 624291;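 further: 100% = response of the positive control SU9516; nearly all actives have a fitted effect of over 60% in size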
#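 Alpha7betagal+/- myoblasts (passage 13) were plated 16-24 hr, then exposed to compounds (1:260 dilution of DMSO stock) for 48 hours at 37C. After MPER lysis, β-galactosidase reporter activity was read as FDG fluorescence (ex 480/em 540) after 30 minutes.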
# * marks the source's active call; other numbers are inactive results; i = inactive; ? = inconclusive; · = no result shown; [ ] = another dose, or the depositor's remark. Rows were chosen to be rich in hits. Some 4.2% of all compounds tested hit in one or more screens of this group. The call rests on the fitted dose curve; in most records, active means well fitted activation curve with a large enough effect; inconclusive means small, poorly fitted or top-dose-only effect; inactive means no such curve, though single readings can be large or run the other way. Potency means the concentration at half of the fitted maximal effect.
SMILES,SW480 rerep,MCF10A rereplic,Mito fusion yeast,AT treatment,a7 integrin act
Cc1ccccc1N1C(=O)c2cc(N)ccc2N/C1=C\F,-4%,-2%,·,·,·
CCCCN1C(=O)C(O)(CC(=O)c2c(C)n[nH]c2C)c2cc(Br)ccc21 (stereo not given),-17%,2%,2%,-7%,-16%[7.66 µM]
O=C(N/N=C/c1ccc([N+](=O)[O-])s1)c1cccc(Br)c1,10µM*,?,2%,·,-60%
Cc1ccc(Cl)cc1NC(=O)[C@@H]1CCC(=O)N1C1OC(=O)c2ccccc21 (stereo not given in full),6%,-2%,5%,14%,16%
COc1ccc(-n2c(C)cc(/C=N/Nc3nnc(C)n3N)c2C)cc1,?,?,1%,15%,-10%
CCN(CC(=O)Nc1ccc(Br)cc1)C(=O)c1nc2nc(C)cc(C)n2n1,22%,1%,0%,2%,11%
Cc1ccc(CNn2cn[nH]c2=S)cc1,-11%,-2%,·,·,-6%
C[C@H](CO)N1C[C@H](C)[C@@H](CN(C)Cc2ccc(C(=O)O)cc2)Oc2ncc(-c3ccc(C(=O)N(C)C)cc3)cc2C1=O,·,·,·,·,-7%
CCOC(=O)c1cc2sccc2n1CCCN1C(=O)c2ccccc2C1=O,10%,21µM*,?,10%,16%
CCOC(=O)NC(=O)CSc1nc(C)cc(C(F)(F)F)c1C#N,-4%,13%,-3%,1%,0%
CCOc1ccc(OCc2ccc(C(=O)N3N=C(C(F)F)CC3(O)C(F)F)o2)cc1 (stereo not given),4%,1%,0%,-1%,21%[7.66 µM]
OC[C@@H]1[C@@H](c2ccc(F)cc2)C(c2ccccc2)=NN1c1ccccc1,18µM*,?,·,18%,-43%
CC1CCC(NC(=O)CNC(=O)Cc2cccc3ccccc23)CC1 (stereo not given),7%,1%,12%,11%,i
Cc1c(NC(=O)C(C)Oc2cccc(F)c2)c(=O)n(-c2ccccc2)n1C (stereo not given),23µM*,-5%,·,5%,11%
CCOC(=O)c1c(-c2ccc(C)cc2)csc1NC(=O)/C(C#N)=C/c1ccc(O)c(OC)c1,?,21µM*,-9%,-6%,13%
O=c1c(Cl)c(Cl)cnn1Cc1ccc(F)cc1,6.5µM*,3.7µM*,-5%,-6%,-60%
CCCCCOc1ccc(C(=O)N(Cc2ccccc2)C2CCS(=O)(=O)C2)cc1 (stereo not given),·,·,3%,·,·
COc1ccccc1NC(=O)Cc1csc(NC(=S)Nc2ccc(C)cc2)n1,21µM*,?,-6%,3%,-3%
CCc1nc(N2CCN(C(=O)c3ccco3)CC2)c2c3c(sc2n1)CCCC3,0%,28%,1%,7%,2%
Cc1cccc(NC(=O)N2CCC(C(=O)c3ccc(F)cc3)CC2)c1,2.3µM*,0%,4%,1%,-24%
OC[C@@H]1CC[C@@H](Cc2ccc(-c3ccccc3)cc2)O1,7%,-11%,·,-15%,5%
Cc1ccc(CNC(=O)CSCc2ccc(F)cc2)cc1,-4%,-1%,9%,-1%,14%
O=C(Nc1ccc(N2C(=O)CCC2=O)cc1Cl)c1cccs1,-5%,21%,2%,0%,-21%
COc1ccccc1/C=N\NC(=O)c1c(C)nc2ccc(Cl)cn12,-11%,9%,2%,-7%,18%
COP(=O)(OC)c1nc(-c2cccc3ccccc23)oc1NCc1ccccc1,13µM*,18µM*,6%,14%,-7%
SMILES,SW480 rerep,MCF10A rereplic,Mito fusion yeast,AT treatment,a7 integrin act
COc1ccc(-c2nc3ccccc3c(C(=O)Nc3ccc(S(=O)(=O)Nc4cc(C)on4)cc3)c2C)cc1,?,18µM*,5%,-3%,17%
CCOC(=O)c1sc2ccc(S(=O)(=O)N3CCCCC3)cc2c1N,26µM*,?,-8%,0%,-26%
CC(=O)Nc1ccc(SCC(=O)NNC(=O)CN(C)S(=O)(=O)c2ccc(C)cc2)cc1,5.2µM*,0%,-3%,5%,2%
N#C/C(=C(/O)c1cccs1)c1nc2ccccc2[nH]1,16µM*,18µM*,9%,?,19%
Cc1nc(Cl)c(S(N)(=O)=O)c(C)c1Cl,-10%,8%,-3%,1%,-22%
COc1ccc(-c2cc(C)nc(SCC(=O)c3cccc([N+](=O)[O-])c3)n2)cc1,1%,?,-3%,-8%,-13%
O=C(NCCCN1CCOCC1)c1cccc(S(=O)(=O)N2CCc3ccccc3C2)c1,22%[1.84 µM],?,2%,-3%,2%
CCOC(=O)c1ccccc1NC(=O)Cn1c(-c2nonc2N)nc2ccccc21,0.92µM*,0.46µM*,4%,0%,-2%
O=C(O)c1ccc(CN2C(=O)CSC2=S)cc1,14%,5.2µM*,-15%,-4%,-16%
COC(=O)c1cc(NC(=O)c2cccc(C(F)(F)F)c2)c(=O)oc1C/C=N/OCc1cccc(Cl)c1Cl,13%,18µM*,0%,·,-29%
CCN1CCN(c2ccc(S(=O)(=O)N3CCCCC3)cc2NC(=O)c2ccc([N+](=O)[O-])s2)CC1,13µM*,?,-1%,8%,-35%
O=S(=O)(Nc1cccc(-c2ccc(N3CCCCCC3)nn2)c1)c1cccc(F)c1,0%,-2%,1%,-2%,-38%
O=C(/C=C/c1cccc([N+](=O)[O-])c1)N1CCN(c2ccccn2)CC1,-2%,-2%,0%,15%,-22%
CCCCNc1ncnc2c1cnn2Cc1ccc(Cl)cc1,?,?,-19%,-4%,-1%
CC(C)(C)n1[nH]c2c3c(ccc2c1=O)C(=O)c1ccccc1C3=O,12µM*,17%,-2%,2%,-59%
COc1cccc(NC(=O)CSc2nc3c(sc4ccccc43)c(=O)n2CCN(C)C)c1,-11%,-2%,-17%,-5%,11%
COc1ccccc1-n1c2nc3ccccc3nc2c2c(=O)n(-c3cc(C)cc(C)c3)cnc21,?,23µM*,3%,·,12%
O=C(NNC(=O)C1CCN(S(=O)(=O)c2ccc(Cl)cc2)CC1)c1ccccc1O,?,1%,3%,1%,-17%
COC(=O)C1=CN(Cc2ccc(OC)c(OC)c2)C=C(C(=O)OC)C1c1ccc(F)cc1,21µM*,18µM*,-5%,?,-20%
COC(=O)c1c(C)oc2ccc(N(C(=O)c3ccncc3)S(=O)(=O)c3ccc4ccccc4c3)cc12,-2%,3.3µM*,?,-9%,-44%
CCOC(=O)C(C)(C)N(Cc1cccc(C)c1)S(=O)(=O)c1ccc(Cl)c([N+](=O)[O-])c1,?,5.2µM*,?,-5%,-53%
CCOC(=O)c1c(N)sc2c1CCN(Cc1ccccc1)C2,-2%,?,·,·,·
CCOC(=O)c1ccc(NS(=O)(=O)c2ccc(SC)cc2)cc1,6%,23µM*,20µM*,0%,-4%[7.66 µM]
COc1ccc2[nH]c(C(=O)Nc3ccc4c(c3)OCO4)cc2c1,12%,13%,1%,1%,1%
